Laboratory results reported in PubChem BioAssay AID1347385 (Zoeller Lab, School of Medicine, Boston University, 2020).
Among all 20,000 compounds or so, about 85 (0.4%) were called active.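 Rule for the calls: active = cell survival signal 2 SD away from solvent-only control wells, confirmed on one or two retests; inactive = the rest.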 Shown is part of a subset that was picked to be rich in actives.

Assay: compounds reducing fatty acid uptake into lipids – ZR-82 cells, Enamine library, screen 3, primary screen (AID 1347385);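 note: 3 h compound exposure then viability read about one day after UV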
Details: ZR-82 CHO cells, pyrene fatty acid UV survival, CellTiter Blue, peroxisome-deficient CHO-K1 mutant line, plus DGAT-1, DGAT-2 and ACAT inhibitors; at 10 µM unless noted
In the case of O=C(CSc1nc2sc3c(c2c(=O)n1C1CCCC1)CCCC3)N1CCCC1, the outcome is reported as “inactive”. With O=S1(=O)CCC(NS(=O)(=O)c2ccc(Cl)c(Cl)c2)C1 (centres undefined) the outcome was “inactive”. In the case of NC(=O)NCCCC(=O)O, the outcome is reported as “inactive”. In the case of COc1ccc(C2=CC(c3ccc(OC)cc3)n3nnnc3N2)cc1 (centres undefined), the outcome is reported as “inactive”. For CCSc1nnc(SCC(=O)c2c(N)n(CC(C)C)c(=O)n(C)c2=O)s1, the outcome was “inactive”. For S=C1NC(c2ccccc2)=NCN1N(c1ccccc1)c1ccccc1, the outcome was “inactive”. With COc1ccc(-c2noc(CSc3ncccn3)n2)cc1OC the outcome was “inactive”. In the case of O=S(=O)(Nc1ncccn1)c1ccc(NC(=S)Nc2cccnc2)cc1, the outcome is reported as “inactive”. With Cc1ccc(C)n1-n1c(C)nc2sc3c(c2c1=O)CCCC3 the outcome was “inactive”. In the case of CN(C1CCCCC1)S(=O)(=O)c1ccc2c(c1)OCCCO2, the outcome is reported as “inactive”. With CCOC(=O)/C=C1\SCC(=O)N1CCSc1nnc(C)s1 the outcome was “inactive”. In the case of O=S(=O)(c1cc(Br)ccc1Br)N1CCCc2ccccc21, the outcome is reported as “inactive”. In the case of Ic1ccc2c(c1)Cc1ccccc1-2, the outcome is reported as “inactive”. With CC(C)N(CCNS(=O)(=O)c1ccccc1)C(C)C the outcome was “inactive”. With C=CCN(CC=C)CC(=O)Nc1sc2c(c1C(N)=O)CCCC2 the outcome was “inactive”. In the case of O=C1C=CC(=O)N1c1ccc(Br)cc1, the outcome is reported as “inactive”. With Cc1sc2nc(-c3cccs3)nc(Sc3nnc(C4CC4)o3)c2c1C the outcome was “inactive”. In the case of O=C1NNS(=O)(=O)c2ccccc21, the outcome is reported as “inactive”. In the case of c1nc(N2CCN(c3ncnc4sc5c(c34)CCCC5)CC2)c2c3c(sc2n1)CCCC3, the outcome is reported as “inactive”. In the case of O=C(CSc1ncnc2sc3c(c12)CCC3)N1CCCCC1, the outcome is reported as “inactive”. With S=C(Nc1ccc(Cl)c(Cl)c1)NC12CC3CC(CC(C3)C1)C2 the outcome was “inactive”. With O=S1(=O)CCC(N(Cc2ccco2)S(=O)(=O)c2ccc(S(=O)(=O)N3CCCC3)cc2)C1 (centres undefined) the outcome was “inactive”. In the case of O=C(COC(=O)CCNC(=O)NC12CC3CC(CC(C3)C1)C2)NCC(F)(F)F, the outcome is reported as “inactive”. For CN(C)/N=C/C=C1\CCC/C(=C\c2cc(Br)cs2)C1=O, the outcome was “inactive [setting not given]”. In the case of Brc1ccc2nc(-n3nc4ccccc4n3)nc(-c3ccccc3)c2c1, the outcome is reported as “inactive”. In the case of O=c1/c(=C/c2ccccc2I)sc2nc3ccccc3n12, the outcome is reported as “inactive”. For Clc1ccc(Cl)c(-c2ccc(-c3ncc(-c4cccs4)o3)o2)c1, the outcome was “inactive”. For CC(=O)c1c(C)[nH]c(C(=O)OCC(=O)c2cc(C)n(CC3CCCO3)c2C)c1C (centres undefined), the outcome was “inactive”. In the case of COc1ccc(OC)c(C2CC(c3ccco3)=NN2S(C)(=O)=O)c1 (centres undefined), the outcome is reported as “inactive”. In the case of O=C1OCC(CO)(CO)N=C1NNc1ccc(I)cc1, the outcome is reported as “inactive”. For O=c1c(Cl)c(N2CCCC2)cnn1-c1ccccc1, the outcome was “inactive”. With CC(C)(C)C1CCC(C(=O)OCC(=O)c2ccc(Cl)s2)CC1 (centres undefined) the outcome was “inactive”. In the case of CC(C)=CCC/C(C)=C/C=N/Nc1ccc([N+](=O)[O-])cc1, the outcome is reported as “inactive [setting not given]”. In the case of C=CCN1C(=O)/C(=C/c2c(NC3CC(C)(C)NC(C)(C)C3)nc3ccc(C)cn3c2=O)SC1=S, the outcome is reported as “inactive”. In the case of FC(F)(F)C(=NC1(C(Cl)(Cl)Cl)Oc2ccccc2O1)Nc1ccccn1, the outcome is reported as “inactive”. With O=P1(Nc2cc(C(F)(F)F)ccc2Cl)C=C(c2ccccc2)OC(c2ccccc2)=C1 the outcome was “inactive”. For CCOC(=O)c1c(-c2ccc(C)o2)csc1N=Cc1c(O)[nH]c(=S)[nH]c1=O, the outcome was “inactive”. With Clc1cc(Cl)c(N/N=C/c2cn(-c3ccccc3)nc2-c2cc3ccccc3o2)c(Cl)c1 the outcome was “inactive [setting not given]”. In the case of O=[N+]([O-])c1ccc2[nH]c(O)c(N=Nc3ccc(C(F)(F)F)cc3[N+](=O)[O-])c2c1, the outcome is reported as “inactive”. In the case of NC(CSC12CC3CC(CC(C3)C1)C2)C(=O)O (centres undefined), the outcome is reported as “inactive”. In the case of Fc1ccc(-n2c(-c3ccc(Cl)cc3Cl)n[nH]c2=S)cc1Cl, the outcome is reported as “inactive”. For S=c1n(CN2CCOCC2)nc(Cc2cccs2)n1C1CCCCC1, the outcome was “inactive”. With O=C(NC1CCCCCCC1)c1ccc(=O)[nH]c1 the outcome was “inactive”. In the case of FC(F)Sc1nc(-c2ccc(Br)cc2)nc2ccccc12, the outcome is reported as “inactive”. For NC(=S)c1cccc(Br)c1, the outcome was “inactive”. In the case of O=[N+]([O-])c1ccc(-n2nnc3ccccc32)c(Cl)c1, the outcome is reported as “inactive”. In the case of OC(Cc1nc2ccccc2[nH]1)c1nc2ccccc2[nH]1 (centres undefined), the outcome is reported as “inactive”. With Cn1nnc2c(=O)[nH]cc([N+](=O)[O-])c21 the outcome was “inactive”. For COc1ccc(OCCN2CCN(C(=N)N)CC2)cc1, the outcome was “inactive”. In the case of FC(F)(F)C(=NCc1ccco1)NC1(C(Cl)(Cl)Cl)Oc2ccccc2O1, the outcome is reported as “inactive”. With CCOC(=O)/C(=C\c1ccc(C)s1)c1nc2sc(C)c(C)c2c(=O)[nH]1 the outcome was “inactive”. In the case of O=c1oc2cc(O)c(Cl)cc2c2c1CCCC2, the outcome is reported as “inactive”. With CCCCn1c(N)c(N(Cc2ccco2)C(=O)Cn2cnnn2)c(=O)[nH]c1=O the outcome was “inactive”. In the case of CC1(C)CCCC(C)(C)N1Sc1ccccc1, the outcome is reported as “inactive”. With O=C(CSc1nc2ccccc2nc1SCC(=O)c1cc2ccccc2o1)c1cc2ccccc2o1 the outcome was “inactive”. With Fc1ccc(NC(=S)Nc2ccc(SC(F)F)cc2)cc1Cl the outcome was “active”. With Cc1ccc(C2=Nn3cc(-c4ccccc4)nc3SC2)cc1 the outcome was “inactive”. In the case of CCOC(=O)c1c(N)sc2c1CCCS2, the outcome is reported as “inactive”. In the case of COC(CNc1ncnc2sc3c(c12)CCC3)OC, the outcome is reported as “inactive”. With O=C(OCc1cc([N+](=O)[O-])cc2c1OCOC2)C1CCC1 the outcome was “inactive”. In the case of Cc1nc2sc3c(c2c2nnnn12)CCCC3, the outcome is reported as “inactive”. With CCOC(=O)Cc1n[nH]c(=S)n1C1CCCC1 the outcome was “inactive”. For S=C(N=P(c1ccccc1)(N1CCOCC1)N1CCOCC1)NCc1cn2ccccc2n1, the outcome was “inactive”. With Clc1ccc2nc(N/N=C/c3cccc4nccnc34)nc(-c3ccccc3)c2c1 the outcome was “inactive [setting not given]”. For Clc1ccc2nc(CSc3ccc4ccccc4c3)cn2c1, the outcome was “inactive”. With c1ccc2c(c1)OCCOCCOCCOc1ccccc1OCCOCCO2 the outcome was “inactive”. For CN(C(=O)COC(=O)CN1C(=O)NC2(CCCC2)C1=O)C1CCCCC1, the outcome was “inactive”. With C(=N\Nc1nncc2ccccc12)/c1ccc(N2CCOCC2)s1 the outcome was “inactive [setting not given]”. For Fc1ccc(-c2nnc(-c3nnc(-c4ccc(F)cc4)c(-c4ccccc4)n3)nc2-c2ccccc2)cc1, the outcome was “inactive”. In the case of O=S(=O)(c1ccc(Cl)c(N=C2SCCN2C2CCCCC2)c1)N1CCOCC1, the outcome is reported as “inactive”. With O=C(C1CCCCC1)N1N=C2/C(=C/c3ccco3)CCCC2C1c1ccco1 (centres undefined) the outcome was “inactive”. In the case of CCCN(CC1CC1)Cn1c(=S)sc2ccccc21, the outcome is reported as “inactive”. For COc1cc(NC(=S)Nc2ccc(SC(F)F)cc2)cc(OC)c1OC, the outcome was “inactive”. For O=C1CSC2=NCN(c3ccccc3)CN12, the outcome was “inactive”. In the case of Nc1ccc([N+](=O)[O-])c(OC(F)F)c1, the outcome is reported as “inactive”. With Clc1ccccc1C1Oc2ccccc2C2CC(c3ccc4c(c3)OCCO4)=NN21 (centres undefined) the outcome was “inactive”. For c1ccc(C2=NNC(c3ccccc3)C2)cc1 (centres undefined), the outcome was “inactive”. For FC(F)Oc1ccc(Cl)c(C2Nc3ccccc3-c3nc4ccccc4n32)c1 (centres undefined), the outcome was “inactive”. In the case of O=[N+]([O-])c1c(Sc2nnnn2-c2ccccc2)nc2sccn12, the outcome is reported as “inactive”. For O=c1c(-c2cc3ccccc3o2)coc2ccccc12, the outcome was “inactive”. In the case of Cn1cc(-c2nn(-c3ccccc3)cc2/C=N/NC(N)=S)c2ccccc21, the outcome is reported as “inactive [setting not given]”. With C(=N\n1c(-c2ccco2)csc1=NC1CCCCC1)/c1ccccn1 the outcome was “inactive [setting not given]”. With O=C1NC(c2ccc3ncccc3c2)C(C(=O)c2cccnc2)C(O)(C(F)(F)F)N1 (centres undefined) the outcome was “inactive”. In the case of Cc1cc(-c2csc(N)n2)c(C)c(C)c1C, the outcome is reported as “inactive”. For O=C(Nc1ccccc1)NC(NC(=S)Nc1ccc(I)cc1)C(Cl)(Cl)Cl (centres undefined), the outcome was “inactive”. With Cc1cc(C)nc(N/N=C/c2ccncc2)n1 the outcome was “inactive [setting not given]”. In the case of Cc1cc(C(=O)C(C)n2cnc3c2c(=O)n(C)c(=O)n3C)c(C)n1Cc1ccco1 (centres undefined), the outcome is reported as “inactive”. For Cc1cc(NC(=O)COC(=O)C2=NNC(=O)CC2)no1, the outcome was “inactive”. With Nc1scc[n+]1Cc1cccc2cccnc12 the outcome was “inactive”. With O=c1cc(COc2cc(Cl)c(Cl)cc2Cl)nc2ccc(Br)cn12 the outcome was “inactive”. For Cc1nnc(NC(=O)NCC2(C)CC(NC(=O)Nc3nnc(C)s3)CC(C)(C)C2)s1 (centres undefined), the outcome was “inactive”. With O=C(NC1=NCCS1)C1CC2CCCC(C1)C2=O (centres undefined) the outcome was “inactive”. In the case of CCNc1n[nH]c(=S)s1, the outcome is reported as “inactive”. With Clc1ccc2c(NN=C3c4ccccc4-c4ccccc43)ccnc2c1 the outcome was “active”. For CC(C)(C)NC(=O)NC(=O)COC(=O)C1(C)CC1(Cl)Cl (centres undefined), the outcome was “inactive”. In the case of CCOC(=O)c1c(C)[nH]c(C(=O)Cn2ncc(Cl)c(Cl)c2=O)c1C, the outcome is reported as “inactive”. In the case of O=C(Nn1c(-c2cccs2)nc2sc3c(c2c1=O)CCCC3)c1cccs1, the outcome is reported as “inactive”. For O=C1Nc2ccc([N+](=O)[O-])cc2/C1=N/n1cnnc1, the outcome was “inactive [setting not given]”. In the case of Cc1cc(C)nc(SCc2cn3c(C)cc(C)nc3n2)n1, the outcome is reported as “inactive”. In the case of Clc1cc(CSc2nnnn2C2CC2)cc2c1OCCO2, the outcome is reported as “inactive”. With CC1CCC2(CC1)NC(=O)N(CC1CC1(Cl)Cl)C2=O (centres undefined) the outcome was “inactive”. For C(=N\n1c(-c2ccc(-c3ccccc3)cc2)csc1=NCCc1ccccc1)/c1ccccn1, the outcome was “inactive [setting not given]”. In the case of O=S1(=O)CCC(NC2CCCCC2)C1 (centres undefined), the outcome is reported as “inactive”. In the case of O=C(NC(O)C(Cl)(Cl)Cl)C12CC3CC(CC(C3)C1)C2 (centres undefined), the outcome is reported as “inactive”. For CCNC(=S)N1CCN(S(=O)(=O)c2ccc(Cl)s2)CC1, the outcome was “inactive”. For O=c1/c(=C/c2ccc(F)cc2)sc2n1CCN=2, the outcome was “inactive”. In the case of Fc1ccc(Cn2c3[n+](c4ccc(C(F)(F)F)cc42)CCCCC3)cc1, the outcome is reported as “inactive”. In the case of O=C(Nc1ccccc1)Nc1ccc(Cl)c(Cl)c1, the outcome is reported as “active”. For CCOC(=O)C1=C(C)NC2=C(C(=O)CC(C)(C)C2)C1C (centres undefined), the outcome was “inactive”.
